# Data published in the supplement of paper PMC11732987, “Enantioselective OTUD7B fragment discovery through chemoproteomics screening and high-throughput optimisation” (Communications Chemistry, 2025).
# Unmarked numbers belong to inactive results.
# Assays:
# Assay in all cases: log2 ratio of Biotin-Ahx-Ub-VS probe labelling (fragment/DMSO); higher = less target engagement (more negative = stronger competition), active = hit call of the paper (q ≤ 0.05, log2 ratio ≤ -1)
# Details in all cases: compound concentration: 200 uM; treatment time: 3 h
# [1] = biological target: T1, OTUD6B (UniProt Q8N6M0)
# T1 sequence (whole entry): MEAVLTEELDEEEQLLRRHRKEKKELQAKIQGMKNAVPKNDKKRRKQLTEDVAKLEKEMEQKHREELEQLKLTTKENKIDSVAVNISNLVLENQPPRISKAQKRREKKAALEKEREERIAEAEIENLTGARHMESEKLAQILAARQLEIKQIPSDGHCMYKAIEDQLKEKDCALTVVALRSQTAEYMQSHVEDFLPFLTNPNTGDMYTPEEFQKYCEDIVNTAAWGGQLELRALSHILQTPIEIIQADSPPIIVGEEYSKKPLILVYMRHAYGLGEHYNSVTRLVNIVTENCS
# How it was run: (§1)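 Triplicate samples of HEK293T lysate, 495 µg each, received fragment at 200 µM or vehicle for 3 h, followed by Biotin-Ahx-Ub-VS (0.5 µM final) for 1 h. After NeutrAvidin enrichment of labelled DUBs and LysC/trypsin digestion, peptides were run by diaPASEF LC-MS/MS. The values are average log2 fragment/vehicle ratios from global-median-normalised Spectronaut label-free quantities, tested by unpaired t-test on proteins having ≥2 unique peptides.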
# [2] = biological target: T2, OTUD7B (UniProt Q6GQQ9)
# T2 sequence (whole entry): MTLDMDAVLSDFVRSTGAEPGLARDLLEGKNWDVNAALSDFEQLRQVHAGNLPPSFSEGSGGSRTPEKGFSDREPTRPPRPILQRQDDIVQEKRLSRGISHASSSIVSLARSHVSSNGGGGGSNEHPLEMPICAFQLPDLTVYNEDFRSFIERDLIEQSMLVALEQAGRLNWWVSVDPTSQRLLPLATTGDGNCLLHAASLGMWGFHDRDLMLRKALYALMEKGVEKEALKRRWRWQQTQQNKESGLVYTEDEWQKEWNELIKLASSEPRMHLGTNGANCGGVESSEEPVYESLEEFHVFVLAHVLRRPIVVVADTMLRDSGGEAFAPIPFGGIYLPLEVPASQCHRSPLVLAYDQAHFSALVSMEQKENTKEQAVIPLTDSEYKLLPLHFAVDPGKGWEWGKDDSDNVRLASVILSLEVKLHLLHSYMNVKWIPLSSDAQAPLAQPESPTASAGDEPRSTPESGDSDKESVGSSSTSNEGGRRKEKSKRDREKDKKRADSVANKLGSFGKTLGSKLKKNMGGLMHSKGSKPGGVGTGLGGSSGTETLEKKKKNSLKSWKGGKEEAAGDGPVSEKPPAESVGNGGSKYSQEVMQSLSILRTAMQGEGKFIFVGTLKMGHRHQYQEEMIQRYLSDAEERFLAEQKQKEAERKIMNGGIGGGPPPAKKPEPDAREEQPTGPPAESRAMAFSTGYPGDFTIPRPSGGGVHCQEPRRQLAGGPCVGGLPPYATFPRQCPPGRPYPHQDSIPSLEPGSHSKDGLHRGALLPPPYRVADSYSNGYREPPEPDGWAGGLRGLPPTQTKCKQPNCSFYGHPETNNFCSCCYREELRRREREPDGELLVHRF
# How it was run: as §1
# [3] = biological target: PRPF8 (UniProt Q6P2Q9)
# How it was run: as §1
# [4] = biological target: T3, PSMD7 (UniProt P51665)
# T3 sequence (whole entry): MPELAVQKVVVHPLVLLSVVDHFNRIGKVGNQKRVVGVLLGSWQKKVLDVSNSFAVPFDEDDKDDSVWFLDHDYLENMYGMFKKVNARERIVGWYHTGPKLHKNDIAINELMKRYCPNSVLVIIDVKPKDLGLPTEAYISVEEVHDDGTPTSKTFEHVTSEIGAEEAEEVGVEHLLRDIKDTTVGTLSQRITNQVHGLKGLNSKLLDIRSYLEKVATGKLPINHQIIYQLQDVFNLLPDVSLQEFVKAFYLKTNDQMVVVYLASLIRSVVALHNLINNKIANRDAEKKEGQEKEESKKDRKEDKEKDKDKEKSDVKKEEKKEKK
# How it was run: as §1
# [5] = biological target: UCHL1 (UniProt P09936)
# How it was run: as §1
# [6] = biological target: T4, UCHL3 (UniProt P15374)
# T4 sequence (whole entry): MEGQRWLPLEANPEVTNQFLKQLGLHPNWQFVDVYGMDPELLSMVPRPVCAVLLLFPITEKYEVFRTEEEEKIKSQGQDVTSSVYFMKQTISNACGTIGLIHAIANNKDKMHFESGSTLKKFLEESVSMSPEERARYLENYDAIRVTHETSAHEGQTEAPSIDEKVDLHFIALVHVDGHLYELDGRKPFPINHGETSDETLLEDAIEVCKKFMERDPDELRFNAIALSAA
# How it was run: as §1
# [7] = biological target: T5, UCHL5 (UniProt Q9Y5K5)
# T5 sequence (whole entry): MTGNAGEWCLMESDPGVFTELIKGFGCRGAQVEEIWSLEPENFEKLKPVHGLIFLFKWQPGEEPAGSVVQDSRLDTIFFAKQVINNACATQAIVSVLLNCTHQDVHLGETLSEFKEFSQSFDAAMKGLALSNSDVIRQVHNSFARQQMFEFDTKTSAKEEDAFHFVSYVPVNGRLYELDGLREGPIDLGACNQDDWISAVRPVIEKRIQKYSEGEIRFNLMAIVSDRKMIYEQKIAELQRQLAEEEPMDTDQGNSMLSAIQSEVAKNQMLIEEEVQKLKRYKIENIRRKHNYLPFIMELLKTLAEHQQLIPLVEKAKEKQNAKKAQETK
# How it was run: as §1
# [8] = biological target: USP10 (UniProt Q14694)
# How it was run: as §1
# [9] = biological target: T6, USP15 (UniProt Q9Y4E8)
# T6 sequence (whole entry): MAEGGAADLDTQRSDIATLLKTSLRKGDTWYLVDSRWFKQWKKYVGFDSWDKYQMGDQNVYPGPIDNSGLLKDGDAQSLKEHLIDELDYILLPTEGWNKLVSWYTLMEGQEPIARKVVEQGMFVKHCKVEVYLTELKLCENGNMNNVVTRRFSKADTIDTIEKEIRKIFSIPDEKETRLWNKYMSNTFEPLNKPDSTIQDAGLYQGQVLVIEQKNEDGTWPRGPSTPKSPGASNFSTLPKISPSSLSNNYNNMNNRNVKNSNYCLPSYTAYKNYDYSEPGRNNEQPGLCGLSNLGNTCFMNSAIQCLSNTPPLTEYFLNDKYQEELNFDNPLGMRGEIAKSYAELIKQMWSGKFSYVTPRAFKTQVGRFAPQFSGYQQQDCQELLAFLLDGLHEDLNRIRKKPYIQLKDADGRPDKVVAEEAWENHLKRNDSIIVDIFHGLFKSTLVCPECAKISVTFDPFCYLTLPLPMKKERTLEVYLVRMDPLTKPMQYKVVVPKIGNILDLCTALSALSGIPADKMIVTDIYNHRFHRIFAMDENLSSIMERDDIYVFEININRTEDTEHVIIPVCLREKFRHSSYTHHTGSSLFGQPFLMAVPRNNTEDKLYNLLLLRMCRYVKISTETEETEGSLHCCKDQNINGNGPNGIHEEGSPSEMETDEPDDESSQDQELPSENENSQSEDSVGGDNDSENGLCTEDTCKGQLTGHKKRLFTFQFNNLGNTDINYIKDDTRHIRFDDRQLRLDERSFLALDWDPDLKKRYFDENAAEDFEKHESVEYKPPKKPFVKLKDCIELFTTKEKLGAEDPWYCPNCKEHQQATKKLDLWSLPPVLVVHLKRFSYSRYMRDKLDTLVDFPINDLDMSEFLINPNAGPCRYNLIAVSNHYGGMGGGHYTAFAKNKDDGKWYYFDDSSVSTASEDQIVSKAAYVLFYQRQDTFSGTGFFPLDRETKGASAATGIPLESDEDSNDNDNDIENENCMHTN
# How it was run: as §1
# [10] = biological target: USP16 (UniProt Q9Y5T5)
# How it was run: as §1
# Sequence of UCHL1 (P09936 whole entry, looked up): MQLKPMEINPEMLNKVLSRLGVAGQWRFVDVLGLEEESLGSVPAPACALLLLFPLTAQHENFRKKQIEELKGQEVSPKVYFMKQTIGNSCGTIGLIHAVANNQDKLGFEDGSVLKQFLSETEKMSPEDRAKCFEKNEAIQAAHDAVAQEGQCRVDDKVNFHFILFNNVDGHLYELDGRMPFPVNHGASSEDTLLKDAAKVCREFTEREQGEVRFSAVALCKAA
# Sequence of USP10 (Q14694 whole entry): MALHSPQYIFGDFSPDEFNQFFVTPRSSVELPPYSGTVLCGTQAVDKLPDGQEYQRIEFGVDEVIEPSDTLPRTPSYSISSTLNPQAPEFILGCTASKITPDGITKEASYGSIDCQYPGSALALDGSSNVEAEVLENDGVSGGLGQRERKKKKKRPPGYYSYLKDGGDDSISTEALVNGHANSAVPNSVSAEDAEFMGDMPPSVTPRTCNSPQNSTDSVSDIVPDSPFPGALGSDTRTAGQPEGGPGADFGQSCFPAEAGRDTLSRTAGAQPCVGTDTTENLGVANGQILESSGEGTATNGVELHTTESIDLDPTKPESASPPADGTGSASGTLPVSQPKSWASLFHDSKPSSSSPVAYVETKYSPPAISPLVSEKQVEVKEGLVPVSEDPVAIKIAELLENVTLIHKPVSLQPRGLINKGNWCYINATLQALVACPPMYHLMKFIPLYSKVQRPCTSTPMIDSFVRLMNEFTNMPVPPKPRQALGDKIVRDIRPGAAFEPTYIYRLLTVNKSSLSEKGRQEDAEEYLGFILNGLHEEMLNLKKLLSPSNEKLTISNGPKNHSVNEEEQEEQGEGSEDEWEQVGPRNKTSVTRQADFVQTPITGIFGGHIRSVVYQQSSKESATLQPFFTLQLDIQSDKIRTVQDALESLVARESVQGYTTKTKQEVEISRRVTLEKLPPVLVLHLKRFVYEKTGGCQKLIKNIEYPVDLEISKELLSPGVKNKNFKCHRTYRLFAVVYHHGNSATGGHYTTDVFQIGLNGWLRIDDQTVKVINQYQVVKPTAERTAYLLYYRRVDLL
# Sequence of USP16 (Q9Y5T5 whole entry, looked up): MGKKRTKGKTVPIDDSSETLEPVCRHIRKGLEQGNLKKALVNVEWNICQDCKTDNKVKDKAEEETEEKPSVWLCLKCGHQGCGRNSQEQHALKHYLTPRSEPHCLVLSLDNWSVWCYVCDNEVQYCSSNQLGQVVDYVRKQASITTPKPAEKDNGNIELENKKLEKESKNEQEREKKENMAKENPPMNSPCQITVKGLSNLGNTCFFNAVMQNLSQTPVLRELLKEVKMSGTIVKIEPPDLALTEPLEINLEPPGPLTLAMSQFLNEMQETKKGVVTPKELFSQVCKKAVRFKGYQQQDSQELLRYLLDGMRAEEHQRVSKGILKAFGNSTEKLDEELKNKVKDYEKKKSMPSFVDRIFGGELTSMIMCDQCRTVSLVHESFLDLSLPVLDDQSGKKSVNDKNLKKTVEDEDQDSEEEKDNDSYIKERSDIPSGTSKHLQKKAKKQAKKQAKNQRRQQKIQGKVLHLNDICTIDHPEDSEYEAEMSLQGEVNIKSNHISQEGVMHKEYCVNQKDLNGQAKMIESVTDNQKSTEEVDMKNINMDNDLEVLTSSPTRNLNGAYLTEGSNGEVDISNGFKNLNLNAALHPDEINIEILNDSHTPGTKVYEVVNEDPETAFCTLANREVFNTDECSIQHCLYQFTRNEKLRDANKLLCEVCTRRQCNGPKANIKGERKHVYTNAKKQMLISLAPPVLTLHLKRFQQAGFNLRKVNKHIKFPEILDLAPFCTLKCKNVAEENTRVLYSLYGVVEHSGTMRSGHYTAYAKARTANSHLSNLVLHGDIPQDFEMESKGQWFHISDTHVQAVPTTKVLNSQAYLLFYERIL
Compound,log2 ratio of Biotin-Ahx-Ub-VS probe labelling [1],log2 ratio of Biotin-Ahx-Ub-VS probe labelling [2],log2 ratio of Biotin-Ahx-Ub-VS probe labelling [3],log2 ratio of Biotin-Ahx-Ub-VS probe labelling [4],log2 ratio of Biotin-Ahx-Ub-VS probe labelling [5],log2 ratio of Biotin-Ahx-Ub-VS probe labelling [6],log2 ratio of Biotin-Ahx-Ub-VS probe labelling [7],log2 ratio of Biotin-Ahx-Ub-VS probe labelling [8],log2 ratio of Biotin-Ahx-Ub-VS probe labelling [9],log2 ratio of Biotin-Ahx-Ub-VS probe labelling [10]
O=C(O)C1Cc2ccccc2CN1C(=O)CCl (stereo not given),-0.439,-0.732,-0.175,-0.239,-1.8 (active),-0.19,-0.324,-0.112,-0.35,0.23
O=C(CCl)N1CCOC2(CCC2)C1,0.01,-1.29 (active),-0.0922,-0.254,-1.53 (active),0.273,-0.0117,0.0764,0.059,0.246
O=C(CCl)N1CCOCCC1c1ccccc1 (stereo not given),-0.163,-0.354,-0.148,0.00247,-1.93 (active),0.325,-0.0371,-0.182,0.0371,-0.424
O=C(CCl)Nc1cc(Cl)ccc1-n1cncn1,-1.04 (active),-2.08 (active),-0.132,-0.143,-1.89 (active),-0.609,-1.18 (active),-0.141,-1.26 (active),0.0892
O=C(CCl)N1CCC(C(=O)N2CCCCCC2)CC1,0.0239,-0.19,0.0601,-0.0463,-1.19 (active),0.241,-0.191,-0.0405,-0.115,-0.164
Cl.O=C(CCl)N1CCC(n2nc3ccccc3n2)CC1,-0.35,-0.287,0.224,-0.494,-0.9,-0.23,-0.457,-0.135,-0.702,-0.441
O=C(CCl)NCCC1=CCCCC1,-0.254,-0.269,0.145,0.0106,-1.6 (active),0.284,-0.111,-0.0126,-0.103,-0.0314
